Test results reported in the supplement of paper PMC11732987, “Enantioselective OTUD7B fragment discovery through chemoproteomics screening and high-throughput optimisation” (Communications Chemistry, 2025).

Columns and labels:
Assay in all cases: log2 ratio of Biotin-Ahx-Ub-VS probe labelling (fragment/DMSO); higher = less target engagement (more negative = stronger competition), active = hit call of the paper (q ≤ 0.05, log2 ratio ≤ -1)
Details in all cases: compound concentration: 200 uM; treatment time: 3 h
USP34 = USP34 (UniProt Q70CQ2)
In short: (§1)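 Each value is an average log2 ratio of fragment to vehicle, tested by unpaired t-test. The underlying Spectronaut label-free quantities were global-median-normalised, and only proteins with ≥2 unique peptides were included. Triplicate HEK293T lysate samples (495 µg) were exposed to fragment at 200 µM or vehicle for 3 h, then to Biotin-Ahx-Ub-VS at 0.5 µM final for 1 h, before NeutrAvidin enrichment of labelled DUBs, LysC and trypsin digestion, and diaPASEF LC-MS/MS.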

USP36 = molecular target: T1, USP36 (UniProt Q9P275)
T1 sequence (whole entry): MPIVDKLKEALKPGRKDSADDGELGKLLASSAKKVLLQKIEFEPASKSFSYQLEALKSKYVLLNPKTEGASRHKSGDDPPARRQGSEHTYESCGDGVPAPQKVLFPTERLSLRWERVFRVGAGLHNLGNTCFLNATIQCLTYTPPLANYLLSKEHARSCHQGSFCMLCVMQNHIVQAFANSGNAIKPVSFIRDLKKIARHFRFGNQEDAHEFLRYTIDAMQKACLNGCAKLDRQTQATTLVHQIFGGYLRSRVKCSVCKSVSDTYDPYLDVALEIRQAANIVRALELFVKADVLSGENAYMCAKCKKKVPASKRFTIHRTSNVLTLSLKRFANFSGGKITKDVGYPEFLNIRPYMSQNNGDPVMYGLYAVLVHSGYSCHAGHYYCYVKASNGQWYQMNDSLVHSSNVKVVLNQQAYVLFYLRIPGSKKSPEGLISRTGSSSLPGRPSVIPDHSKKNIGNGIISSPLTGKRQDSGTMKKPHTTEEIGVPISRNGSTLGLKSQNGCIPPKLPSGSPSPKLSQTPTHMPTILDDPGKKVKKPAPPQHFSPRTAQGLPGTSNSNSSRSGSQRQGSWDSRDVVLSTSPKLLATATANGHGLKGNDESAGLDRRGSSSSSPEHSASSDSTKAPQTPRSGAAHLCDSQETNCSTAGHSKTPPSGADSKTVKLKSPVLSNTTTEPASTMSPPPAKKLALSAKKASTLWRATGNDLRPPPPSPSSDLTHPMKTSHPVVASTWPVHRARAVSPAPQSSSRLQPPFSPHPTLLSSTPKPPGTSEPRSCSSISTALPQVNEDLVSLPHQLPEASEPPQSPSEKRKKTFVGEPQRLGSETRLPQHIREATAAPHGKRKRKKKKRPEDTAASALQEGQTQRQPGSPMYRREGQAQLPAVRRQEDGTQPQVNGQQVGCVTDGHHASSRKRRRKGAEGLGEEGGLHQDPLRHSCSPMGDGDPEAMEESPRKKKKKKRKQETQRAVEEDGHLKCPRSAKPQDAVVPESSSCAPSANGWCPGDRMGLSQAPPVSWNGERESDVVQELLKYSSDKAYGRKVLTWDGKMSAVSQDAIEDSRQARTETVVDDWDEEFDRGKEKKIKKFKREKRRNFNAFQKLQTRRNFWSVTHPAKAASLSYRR
In short: as §1

USP38 = molecular target: T2, USP38 (UniProt Q8NB14)
T2 sequence (whole entry): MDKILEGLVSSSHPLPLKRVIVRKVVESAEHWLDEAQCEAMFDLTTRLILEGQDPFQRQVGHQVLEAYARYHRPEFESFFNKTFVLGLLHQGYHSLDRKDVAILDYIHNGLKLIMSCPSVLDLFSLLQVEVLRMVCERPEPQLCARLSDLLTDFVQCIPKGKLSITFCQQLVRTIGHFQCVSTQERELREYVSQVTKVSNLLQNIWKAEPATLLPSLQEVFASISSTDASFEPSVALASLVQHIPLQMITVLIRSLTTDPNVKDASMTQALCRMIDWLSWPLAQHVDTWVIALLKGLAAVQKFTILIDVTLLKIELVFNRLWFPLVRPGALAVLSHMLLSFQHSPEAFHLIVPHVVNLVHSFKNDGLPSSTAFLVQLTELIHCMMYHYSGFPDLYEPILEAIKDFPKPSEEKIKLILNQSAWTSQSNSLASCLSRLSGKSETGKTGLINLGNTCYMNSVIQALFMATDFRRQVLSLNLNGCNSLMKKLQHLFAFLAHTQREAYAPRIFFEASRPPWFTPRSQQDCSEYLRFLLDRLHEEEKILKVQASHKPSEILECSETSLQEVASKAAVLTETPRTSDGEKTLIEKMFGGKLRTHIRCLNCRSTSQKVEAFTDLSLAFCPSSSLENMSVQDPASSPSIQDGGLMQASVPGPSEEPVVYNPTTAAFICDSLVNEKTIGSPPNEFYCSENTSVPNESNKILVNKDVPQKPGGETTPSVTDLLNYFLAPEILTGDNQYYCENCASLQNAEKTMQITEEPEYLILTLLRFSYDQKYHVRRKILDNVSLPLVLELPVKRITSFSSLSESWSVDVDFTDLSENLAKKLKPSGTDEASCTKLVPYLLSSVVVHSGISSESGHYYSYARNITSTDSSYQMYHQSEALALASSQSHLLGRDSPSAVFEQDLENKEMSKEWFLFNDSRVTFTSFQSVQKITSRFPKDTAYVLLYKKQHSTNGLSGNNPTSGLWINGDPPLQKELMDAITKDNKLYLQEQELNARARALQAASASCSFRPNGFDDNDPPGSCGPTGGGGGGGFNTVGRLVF
In short: as §1

USP39 = molecular target: T3, USP39 (UniProt Q53GS9)
T3 sequence (whole entry): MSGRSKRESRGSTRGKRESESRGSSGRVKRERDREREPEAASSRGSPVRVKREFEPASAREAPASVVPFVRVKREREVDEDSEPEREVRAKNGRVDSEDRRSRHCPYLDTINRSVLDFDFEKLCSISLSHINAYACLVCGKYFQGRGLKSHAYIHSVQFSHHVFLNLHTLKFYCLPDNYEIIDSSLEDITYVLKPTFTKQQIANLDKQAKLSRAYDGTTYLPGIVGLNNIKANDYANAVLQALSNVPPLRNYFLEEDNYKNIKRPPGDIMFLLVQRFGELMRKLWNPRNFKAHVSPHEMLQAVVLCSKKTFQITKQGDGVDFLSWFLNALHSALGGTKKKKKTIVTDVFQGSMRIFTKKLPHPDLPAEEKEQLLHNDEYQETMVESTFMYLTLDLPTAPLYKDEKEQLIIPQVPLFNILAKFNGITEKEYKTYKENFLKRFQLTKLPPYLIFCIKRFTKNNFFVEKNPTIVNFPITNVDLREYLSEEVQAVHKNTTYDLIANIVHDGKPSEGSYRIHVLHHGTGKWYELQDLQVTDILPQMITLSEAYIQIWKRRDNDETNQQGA
In short: as §1

USP4 = molecular target: T4, USP4 (UniProt Q13107)
T4 sequence (whole entry): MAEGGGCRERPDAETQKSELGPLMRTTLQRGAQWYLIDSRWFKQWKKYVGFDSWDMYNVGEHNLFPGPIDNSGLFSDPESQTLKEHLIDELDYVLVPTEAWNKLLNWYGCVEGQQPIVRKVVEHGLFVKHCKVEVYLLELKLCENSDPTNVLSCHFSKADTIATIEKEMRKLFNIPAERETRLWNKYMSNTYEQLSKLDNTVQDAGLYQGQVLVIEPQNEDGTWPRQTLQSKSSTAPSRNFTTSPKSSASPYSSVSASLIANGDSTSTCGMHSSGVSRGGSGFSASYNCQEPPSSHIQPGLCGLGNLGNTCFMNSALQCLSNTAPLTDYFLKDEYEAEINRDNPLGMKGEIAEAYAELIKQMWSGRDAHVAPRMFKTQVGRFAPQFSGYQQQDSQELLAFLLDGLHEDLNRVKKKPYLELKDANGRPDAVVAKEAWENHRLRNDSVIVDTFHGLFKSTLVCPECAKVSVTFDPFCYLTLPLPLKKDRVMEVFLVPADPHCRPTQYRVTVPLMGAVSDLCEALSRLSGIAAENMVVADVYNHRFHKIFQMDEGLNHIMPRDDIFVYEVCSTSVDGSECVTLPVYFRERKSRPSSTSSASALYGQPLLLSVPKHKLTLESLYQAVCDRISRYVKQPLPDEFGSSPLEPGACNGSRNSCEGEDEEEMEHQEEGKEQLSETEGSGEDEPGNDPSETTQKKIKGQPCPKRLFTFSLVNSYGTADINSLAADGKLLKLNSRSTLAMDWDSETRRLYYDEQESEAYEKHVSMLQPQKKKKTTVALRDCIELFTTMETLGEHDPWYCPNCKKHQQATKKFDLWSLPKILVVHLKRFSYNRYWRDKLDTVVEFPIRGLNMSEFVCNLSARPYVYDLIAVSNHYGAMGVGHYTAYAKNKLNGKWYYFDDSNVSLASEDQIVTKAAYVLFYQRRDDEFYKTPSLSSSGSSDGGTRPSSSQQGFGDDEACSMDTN
In short: as §1

Measured: log2 ratio of Biotin-Ahx-Ub-VS probe labelling

Chain of USP34 (Q70CQ2 whole entry, the tested form may be a part): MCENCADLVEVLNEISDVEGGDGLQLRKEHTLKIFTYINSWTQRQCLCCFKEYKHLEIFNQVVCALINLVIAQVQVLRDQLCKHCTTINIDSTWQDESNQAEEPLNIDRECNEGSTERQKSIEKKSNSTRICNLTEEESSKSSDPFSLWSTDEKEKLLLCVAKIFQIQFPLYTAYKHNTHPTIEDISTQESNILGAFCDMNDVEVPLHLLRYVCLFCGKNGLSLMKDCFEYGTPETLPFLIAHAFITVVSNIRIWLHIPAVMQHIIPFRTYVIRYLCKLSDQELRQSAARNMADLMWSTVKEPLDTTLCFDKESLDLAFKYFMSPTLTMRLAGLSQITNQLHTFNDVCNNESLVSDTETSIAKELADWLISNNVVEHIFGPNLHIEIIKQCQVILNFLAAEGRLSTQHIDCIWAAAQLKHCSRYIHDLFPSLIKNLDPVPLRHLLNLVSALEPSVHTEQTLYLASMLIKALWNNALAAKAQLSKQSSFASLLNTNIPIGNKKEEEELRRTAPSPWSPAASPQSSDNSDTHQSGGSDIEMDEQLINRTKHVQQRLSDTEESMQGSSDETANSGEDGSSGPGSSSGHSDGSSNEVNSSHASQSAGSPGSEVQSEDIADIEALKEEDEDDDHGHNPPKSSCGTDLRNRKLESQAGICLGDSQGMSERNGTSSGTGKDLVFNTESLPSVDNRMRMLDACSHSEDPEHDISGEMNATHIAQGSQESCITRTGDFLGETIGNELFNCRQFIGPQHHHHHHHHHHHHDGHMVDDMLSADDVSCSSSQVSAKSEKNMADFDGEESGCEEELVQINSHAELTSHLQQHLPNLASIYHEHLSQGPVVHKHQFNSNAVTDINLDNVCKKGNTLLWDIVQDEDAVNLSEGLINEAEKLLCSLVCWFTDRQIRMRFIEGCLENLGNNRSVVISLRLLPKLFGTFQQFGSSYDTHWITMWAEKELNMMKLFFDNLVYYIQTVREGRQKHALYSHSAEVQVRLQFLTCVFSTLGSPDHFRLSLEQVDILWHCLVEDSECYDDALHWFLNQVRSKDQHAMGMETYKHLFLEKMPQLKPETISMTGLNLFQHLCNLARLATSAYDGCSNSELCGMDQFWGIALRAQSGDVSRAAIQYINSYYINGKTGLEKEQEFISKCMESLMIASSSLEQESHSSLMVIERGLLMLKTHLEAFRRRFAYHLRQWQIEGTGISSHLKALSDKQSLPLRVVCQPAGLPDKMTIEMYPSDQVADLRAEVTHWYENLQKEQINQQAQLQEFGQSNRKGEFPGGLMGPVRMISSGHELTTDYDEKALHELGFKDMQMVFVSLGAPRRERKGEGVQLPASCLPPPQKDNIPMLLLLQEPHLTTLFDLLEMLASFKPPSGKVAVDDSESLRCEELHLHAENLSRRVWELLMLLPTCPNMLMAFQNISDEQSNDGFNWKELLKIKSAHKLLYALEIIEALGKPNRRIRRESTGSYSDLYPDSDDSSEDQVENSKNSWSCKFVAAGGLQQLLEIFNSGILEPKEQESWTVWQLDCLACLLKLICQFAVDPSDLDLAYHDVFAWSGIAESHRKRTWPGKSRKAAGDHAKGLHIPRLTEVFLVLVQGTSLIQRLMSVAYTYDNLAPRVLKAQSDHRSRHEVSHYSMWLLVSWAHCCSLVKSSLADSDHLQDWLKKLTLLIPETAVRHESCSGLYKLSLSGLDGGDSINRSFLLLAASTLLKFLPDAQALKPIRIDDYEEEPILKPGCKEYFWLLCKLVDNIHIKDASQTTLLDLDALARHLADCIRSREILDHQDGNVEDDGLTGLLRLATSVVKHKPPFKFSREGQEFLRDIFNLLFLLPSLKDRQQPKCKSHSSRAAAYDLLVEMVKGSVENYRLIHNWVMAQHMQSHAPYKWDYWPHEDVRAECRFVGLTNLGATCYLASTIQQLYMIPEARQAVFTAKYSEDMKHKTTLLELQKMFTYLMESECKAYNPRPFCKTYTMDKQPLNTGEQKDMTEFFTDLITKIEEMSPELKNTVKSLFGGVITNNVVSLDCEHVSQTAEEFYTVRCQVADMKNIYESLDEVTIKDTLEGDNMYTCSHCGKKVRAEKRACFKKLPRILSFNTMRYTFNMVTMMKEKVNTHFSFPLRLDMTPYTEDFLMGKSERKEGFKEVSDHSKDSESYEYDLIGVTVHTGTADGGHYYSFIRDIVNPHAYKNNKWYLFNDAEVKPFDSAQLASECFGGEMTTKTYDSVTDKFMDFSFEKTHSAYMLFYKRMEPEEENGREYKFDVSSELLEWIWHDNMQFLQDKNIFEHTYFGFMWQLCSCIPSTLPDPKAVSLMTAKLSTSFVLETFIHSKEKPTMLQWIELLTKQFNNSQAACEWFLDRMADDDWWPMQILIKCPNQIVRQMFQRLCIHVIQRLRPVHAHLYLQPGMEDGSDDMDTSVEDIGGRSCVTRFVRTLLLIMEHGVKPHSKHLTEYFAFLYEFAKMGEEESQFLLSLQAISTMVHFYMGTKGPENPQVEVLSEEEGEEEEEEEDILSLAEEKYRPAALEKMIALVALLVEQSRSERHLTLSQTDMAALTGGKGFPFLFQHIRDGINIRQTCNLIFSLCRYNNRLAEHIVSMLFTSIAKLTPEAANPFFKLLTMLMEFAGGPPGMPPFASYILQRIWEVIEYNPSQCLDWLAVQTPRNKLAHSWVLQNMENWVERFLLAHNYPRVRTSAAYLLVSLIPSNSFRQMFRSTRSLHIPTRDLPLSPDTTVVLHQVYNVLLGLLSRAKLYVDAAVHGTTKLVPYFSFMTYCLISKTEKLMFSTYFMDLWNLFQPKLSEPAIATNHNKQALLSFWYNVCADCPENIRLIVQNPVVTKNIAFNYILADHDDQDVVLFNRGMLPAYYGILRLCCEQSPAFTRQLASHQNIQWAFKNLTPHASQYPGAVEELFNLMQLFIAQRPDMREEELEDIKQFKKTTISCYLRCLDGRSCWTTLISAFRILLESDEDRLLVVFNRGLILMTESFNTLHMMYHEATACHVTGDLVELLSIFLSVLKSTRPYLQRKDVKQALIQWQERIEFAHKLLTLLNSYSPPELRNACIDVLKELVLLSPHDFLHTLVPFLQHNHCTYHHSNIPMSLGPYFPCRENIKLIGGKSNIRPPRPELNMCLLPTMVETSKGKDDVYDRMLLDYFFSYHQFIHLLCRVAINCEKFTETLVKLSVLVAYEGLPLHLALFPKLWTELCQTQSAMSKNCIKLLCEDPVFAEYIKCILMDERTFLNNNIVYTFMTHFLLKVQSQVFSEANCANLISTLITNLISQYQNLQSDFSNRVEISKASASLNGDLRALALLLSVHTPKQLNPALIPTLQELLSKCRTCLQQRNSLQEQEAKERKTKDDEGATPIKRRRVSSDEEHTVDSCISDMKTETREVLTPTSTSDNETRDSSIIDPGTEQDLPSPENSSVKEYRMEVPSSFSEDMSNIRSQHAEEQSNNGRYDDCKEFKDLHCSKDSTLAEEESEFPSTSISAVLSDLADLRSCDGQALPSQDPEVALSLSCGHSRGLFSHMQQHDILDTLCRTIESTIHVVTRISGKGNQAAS

Cl.O=C(CCl)N[C@H]1C[C@@H](n2cccn2)C1
inactive: USP34 -0.109 | USP36 0.0625 | USP38 0.192 | USP39 0.31 | USP4 -0.0753
